According to PubChem BioAssay:
The source made the active and inactive calls.

What was measured:
[1] = tested on: Plasmodium falciparum Sir2 (PF13_0152, Sir2A); experiment: Plasmodium falciparum Sir2A binding compounds – biochemical, small-molecule microarray, 635 nm fluorescence, primary screen (AID 1098); conditions: fluorescence 635 nm, higher = more signal;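 further: score merges spot fluorescence intensity with its signal-to-noise ratio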
[2] = probe aDKK1 binding to arrayed compounds – biochemical, biotinylated probe, 635/667 nm fluorescence, primary screen (AID 1099); conditions: small-molecule microarray, higher = more signal;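 further: score merges 667nm spot fluorescence with signal to noise across triplicate slides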
[3] = probe aCHRDL2 binding to arrayed compounds – biochemical, biotinylated probe, 635/667 nm fluorescence, primary screen (AID 1100); conditions: small-molecule microarray, higher = more signal
[4] = change in splice reporter luminescence, either direction, cell-based, HEK293, spliceosome inhibition project, primary screen (AID 1101); conditions: HEK293 splicing luciferase reporter, 24 h, higher = more signal, called active from +8 up or from −8 down;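 further: HEK293 cells carrying a splicing-competent luciferase reporter gene; test concentration not given here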
[5] = molecular target: Fibroblast growth factor 10 (Homo sapiens) (UniProt O15520); experiment: compounds binding fibroblast growth factor 10 – biochemical, small-molecule microarray, 635 nm fluorescence, primary screen (AID 1102); conditions: FGF10 binding, fluorescence 635 nm, higher = more signal
Fibroblast growth factor 10 (Homo sapiens), sequence (O15520 whole entry, looked up): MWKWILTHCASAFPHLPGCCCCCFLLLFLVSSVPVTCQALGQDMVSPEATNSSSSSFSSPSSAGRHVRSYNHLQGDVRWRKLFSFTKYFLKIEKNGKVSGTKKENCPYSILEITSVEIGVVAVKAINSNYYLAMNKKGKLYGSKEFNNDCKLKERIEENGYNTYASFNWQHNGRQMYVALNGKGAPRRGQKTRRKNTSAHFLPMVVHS

[6] = tested on: glycogen synthase kinase-3 (GSK3A per assay name; protocol says GSK3B); experiment: compounds binding glycogen synthase kinase-3 – biochemical, small-molecule microarray, 635 nm fluorescence, GSK3A, primary screen (AID 1103); conditions: fluorescence 635 nm, higher = more signal; further: the record names both GSK3A and GSK3B
[7] = molecular target: Epidermal growth factor receptor (Homo sapiens) (UniProt P00533); experiment: compounds binding epidermal growth factor receptor – biochemical, small-molecule microarray, 635 nm fluorescence, primary screen (AID 1104); conditions: EGFR binding, higher = more signal;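 further: score merges 667 nm emission intensity with spot signal to noise over triplicate slides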
Epidermal growth factor receptor (Homo sapiens), sequence (P00533 whole entry, looked up): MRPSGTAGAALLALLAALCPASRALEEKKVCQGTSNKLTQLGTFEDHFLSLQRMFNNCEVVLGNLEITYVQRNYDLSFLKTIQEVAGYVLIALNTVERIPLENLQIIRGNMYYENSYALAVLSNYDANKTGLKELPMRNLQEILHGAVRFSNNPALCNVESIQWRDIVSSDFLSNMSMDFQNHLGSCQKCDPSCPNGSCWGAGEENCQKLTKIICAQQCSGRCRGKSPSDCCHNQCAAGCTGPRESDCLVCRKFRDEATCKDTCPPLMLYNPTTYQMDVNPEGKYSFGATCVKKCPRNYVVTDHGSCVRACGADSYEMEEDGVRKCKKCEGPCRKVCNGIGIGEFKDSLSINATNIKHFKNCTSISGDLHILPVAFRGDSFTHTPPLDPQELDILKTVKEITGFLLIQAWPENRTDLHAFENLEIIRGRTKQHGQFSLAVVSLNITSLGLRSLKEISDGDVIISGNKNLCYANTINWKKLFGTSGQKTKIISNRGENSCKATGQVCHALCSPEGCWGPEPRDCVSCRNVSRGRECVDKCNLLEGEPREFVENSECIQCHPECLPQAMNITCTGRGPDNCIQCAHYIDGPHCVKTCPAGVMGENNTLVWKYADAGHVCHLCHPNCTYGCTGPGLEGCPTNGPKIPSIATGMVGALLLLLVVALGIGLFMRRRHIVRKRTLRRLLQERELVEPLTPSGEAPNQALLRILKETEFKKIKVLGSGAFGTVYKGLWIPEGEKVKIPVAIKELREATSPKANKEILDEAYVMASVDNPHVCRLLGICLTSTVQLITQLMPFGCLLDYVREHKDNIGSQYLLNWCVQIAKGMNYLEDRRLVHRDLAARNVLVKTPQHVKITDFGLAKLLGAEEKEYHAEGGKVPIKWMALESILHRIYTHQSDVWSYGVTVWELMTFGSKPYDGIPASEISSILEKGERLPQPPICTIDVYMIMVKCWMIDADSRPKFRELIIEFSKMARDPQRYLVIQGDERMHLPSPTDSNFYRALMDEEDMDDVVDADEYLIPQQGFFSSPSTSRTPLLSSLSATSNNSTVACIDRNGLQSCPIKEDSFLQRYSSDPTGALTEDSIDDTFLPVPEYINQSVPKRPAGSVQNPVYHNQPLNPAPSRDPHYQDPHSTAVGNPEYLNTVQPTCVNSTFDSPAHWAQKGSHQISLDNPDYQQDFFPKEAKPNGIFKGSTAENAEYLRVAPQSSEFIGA

[8] = molecular target: Follistatin-related protein 3 (Homo sapiens) (UniProt O95633); experiment: compounds binding follistatin-related protein 3 – biochemical, small-molecule microarray, 635 nm fluorescence, primary screen (AID 1105); conditions: FSTL3 binding, higher = more signal;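 further: score merges emission near 667 nm and signal to noise per printed spot across three slides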
Follistatin-related protein 3 (Homo sapiens), sequence (O95633 whole entry, looked up): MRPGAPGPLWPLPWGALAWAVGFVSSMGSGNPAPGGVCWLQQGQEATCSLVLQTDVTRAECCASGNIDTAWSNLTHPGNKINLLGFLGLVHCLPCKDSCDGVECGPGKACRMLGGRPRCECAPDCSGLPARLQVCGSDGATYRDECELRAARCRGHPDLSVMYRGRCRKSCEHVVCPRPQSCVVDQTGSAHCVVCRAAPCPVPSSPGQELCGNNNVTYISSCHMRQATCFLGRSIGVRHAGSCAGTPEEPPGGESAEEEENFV

[9] = molecular target: Dickkopf-related protein 1 (Homo sapiens) (UniProt O94907); experiment: small molecules binding DKK1 protein – biochemical, small-molecule microarray, 635 nm fluorescence scan, primary screen (AID 1106); conditions: higher = more signal;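 further: score merges emission near 667 nm with signal to noise over three replicate slides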
Dickkopf-related protein 1 (Homo sapiens), sequence (O94907 whole entry, looked up): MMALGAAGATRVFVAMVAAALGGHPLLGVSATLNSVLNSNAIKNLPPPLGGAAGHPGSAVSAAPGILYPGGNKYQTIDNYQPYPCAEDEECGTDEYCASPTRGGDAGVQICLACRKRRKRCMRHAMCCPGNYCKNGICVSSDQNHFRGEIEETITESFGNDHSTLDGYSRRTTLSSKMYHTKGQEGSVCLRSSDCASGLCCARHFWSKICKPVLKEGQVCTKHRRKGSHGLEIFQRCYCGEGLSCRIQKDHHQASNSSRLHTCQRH

[10] = tested on: Inhibin beta A chain (activin A); experiment: small molecules binding activin A – biochemical, small-molecule microarray, 635 nm fluorescence scan, primary screen (AID 1107); conditions: INHBA, higher = more signal;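 further: mouse activin A protein probed at 4.33 µg/mL on printed slides; score merges bound-protein fluorescence near 667 nm with spot signal-to-noise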
[11] = tested on: Human papillomavirus type 1a protein E7 (residues 44-93); experiment: small molecules binding HPV E7 44-93 – biochemical, small-molecule microarray, residues 44-93, 635 nm fluorescence, primary screen (AID 1108); conditions: fluorescence 635 nm, higher = more signal;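 further: E7 fragment applied at 1 µg/mL in TBST for 1 h at 4 C; score combines spot fluorescence with its signal to noise ratio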
[12] = hepatitis C replication reporter changes, two-sided – Huh7 cells, luciferase reporter, HCV replication inhibitor project, primary screen (AID 1109); conditions: Huh7 HCV replicon luciferase reporter, 48 h; higher = more signal;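 further: huh7 hepatoma cells harbouring a luciferase neomycin HCV replicon reporter; luciferase luminescence as measure of HCV replicon replication; test concentration not given here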
[13] = molecular target: Left-right determination factor 2 (Homo sapiens) (UniProt O00292); experiment: small molecules binding LEFTY2 protein – biochemical, small-molecule microarray, 635 nm fluorescence scan, primary screen (AID 1110); conditions: higher = more signal
Left-right determination factor 2 (Homo sapiens), sequence (O00292 whole entry, looked up): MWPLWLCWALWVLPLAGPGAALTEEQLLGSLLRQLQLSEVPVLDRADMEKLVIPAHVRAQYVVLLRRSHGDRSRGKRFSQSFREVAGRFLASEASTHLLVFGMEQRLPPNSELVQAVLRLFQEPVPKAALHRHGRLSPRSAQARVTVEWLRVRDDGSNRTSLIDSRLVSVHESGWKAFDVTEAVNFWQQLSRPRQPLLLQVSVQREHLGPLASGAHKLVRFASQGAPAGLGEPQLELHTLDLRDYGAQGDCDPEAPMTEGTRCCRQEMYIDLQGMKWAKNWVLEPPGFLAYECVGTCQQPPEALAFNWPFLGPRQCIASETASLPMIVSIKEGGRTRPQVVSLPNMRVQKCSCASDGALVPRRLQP

[14] = molecular target: Calmodulin-1 (Homo sapiens) (UniProt P0DP23); experiment: small molecules binding calmodulin-1 with EGTA – biochemical, small-molecule microarray, Cy5-labelled CALM1, profiling panel (AID 1111); conditions: Cy5-CALM1 binding fluorescence, higher = more signal;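 further: labelled calmodulin applied in Tris saline Tween buffer holding calcium plus EGTA and DTT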
[15] = molecular target: Calmodulin-1 (Homo sapiens) (UniProt P0DP23); experiment: small molecules binding Ca-loaded calmodulin-1 – biochemical, small-molecule microarray, Cy5-labelled CALM1, plus calcium, artefact control for SMM control-protein annotation, profiling panel (AID 1112); conditions: Cy5-CALM1 binding fluorescence, higher = more signal;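 further: score merges spot fluorescence with signal to noise from triplicate slides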
[16] = probe aWnt5a binding to arrayed compounds – biochemical, biotinylated probe, 635/667 nm fluorescence, primary screen (AID 1113); conditions: small-molecule microarray, higher = more signal;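 further: score merges 667 nm fluorescence intensity with signal-to-noise per printed feature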
[17] = probe aShh binding to arrayed compounds – biochemical, biotinylated probe, 635/667 nm fluorescence, primary screen (AID 1114); conditions: small-molecule microarray, higher = more signal;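 further: probe is biotin-labelled aShh protein from a stem cell growth factor screen; measures binding of labelled protein to compounds printed on the slide; score merges feature fluorescence at 667 nm with signal-to-noise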
[18] = probe aNog binding to arrayed compounds – biochemical, biotinylated probe, 635/667 nm fluorescence, primary screen (AID 1115); conditions: small-molecule microarray, higher = more signal;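 further: probe is biotinylated aNog protein used at 0.15 µg/mL for 1 h at 4 C; z-score combines 667 nm fluorescence of each spot with its signal to noise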
[19] = molecular target: Torsin-1A-interacting protein 1 (Homo sapiens) (UniProt Q5JTV8); experiment: compound microarray binding of lysate hLAP1 – cell lysate, small-molecule microarray, COS7 lysate, 635/667 nm fluorescence, primary screen (AID 1116); conditions: 635 nm fluorescence, higher = more signal
Torsin-1A-interacting protein 1 (Homo sapiens), sequence (Q5JTV8 whole entry, looked up): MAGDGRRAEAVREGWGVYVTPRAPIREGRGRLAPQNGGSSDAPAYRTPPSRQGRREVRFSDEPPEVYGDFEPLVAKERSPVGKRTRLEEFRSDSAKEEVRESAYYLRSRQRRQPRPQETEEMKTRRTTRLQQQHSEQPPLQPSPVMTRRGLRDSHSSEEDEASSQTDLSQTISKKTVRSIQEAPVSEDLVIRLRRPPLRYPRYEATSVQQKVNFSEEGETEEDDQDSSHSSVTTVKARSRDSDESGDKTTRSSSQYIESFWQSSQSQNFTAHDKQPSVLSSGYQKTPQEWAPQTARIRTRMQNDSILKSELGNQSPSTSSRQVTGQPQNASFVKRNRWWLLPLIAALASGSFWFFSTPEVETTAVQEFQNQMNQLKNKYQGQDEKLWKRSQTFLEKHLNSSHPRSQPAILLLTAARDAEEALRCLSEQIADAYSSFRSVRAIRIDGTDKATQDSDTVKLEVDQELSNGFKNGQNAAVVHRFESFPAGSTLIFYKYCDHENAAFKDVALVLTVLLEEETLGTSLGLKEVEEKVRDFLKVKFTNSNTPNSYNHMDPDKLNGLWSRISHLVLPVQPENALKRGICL

[20] = molecular target: Alpha-bungarotoxin (Bungarus multicinctus) (UniProt P60615); experiment: compounds binding labelled alpha-BTX control protein – biochemical, small-molecule microarray, Alexa647 label, 635/667 nm fluorescence, artefact control for SMM control protein annotation, profiling panel (AID 1117); conditions: alpha-BTX-A647 binding fluorescence, higher = more signal
Alpha-bungarotoxin (Bungarus multicinctus), sequence (P60615 whole entry, looked up): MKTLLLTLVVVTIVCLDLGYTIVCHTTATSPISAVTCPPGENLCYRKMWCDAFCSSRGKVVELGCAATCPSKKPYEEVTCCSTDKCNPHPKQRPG

Compound	composite z-score [1]	composite z-score [2]	composite z-score [3]	z-score [4]	composite z-score [5]	composite z-score [6]	composite z-score [7]	composite z-score [8]	composite z-score [9]	composite z-score [10]	composite z-score [11]	z-score [12]	composite z-score [13]	composite z-score [14]	composite z-score [15]	composite z-score [16]	composite z-score [17]	composite z-score [18]	composite z-score [19]	composite z-score [20]
Cc1ccc(S(=O)(=O)N2CC(C(=O)O)=CCC2c2ccccc2)cc1 (stereo not given)	1.11	0.133	0.696	0.566 (inactive)	-0.265	-0.5	-0.638	-0.95	-1.6	-0.538	0.467	-0.212	-1.58	0.0207	0.52	0.173	0.0639	-0.468	0.505	0.277
CC(c1ccccc1)C(O)C1C=CC2C(=O)N(Cc3ccccc3)C(=O)C2N1n1cnnc1 (stereo not given)	0.424	0.492	0.675	-0.605 (inactive)	0.691	0.29	0.153	0.369	-0.174	0.813	1.12	-0.562	0.202	-0.133	0.13	0.0657	0.297	0.49	0.0111	0.512
[N-]=[N+]=NCc1ccccc1C[C@]1(C(N)=O)N=C(c2ccc(OCCCO)cc2)O[C@H]1c1ccccc1N=[N+]=[N-]	0.573	0.911	1.16	-0.288 (inactive)	0.617	1	-0.236	0.416	-0.322	1.45	1.4	-0.507	0.308	1.18	0.596	0.193	0.232	1.08	1.71	1.24
O=C1c2ccccc2[C@](Cc2ccccc2I)(C(=O)O)[C@H](c2ccc(CO)cc2)N1Cc1ccccc1C(F)(F)F	0.674	-0.483	-0.388	0.185 (inactive)	-0.414	0.464	-0.709	0.19	-0.376	0.353	1.46	-0.702	-0.422	1.08	-0.604	-0.0006	-0.0382	0.689	-0.0086	1.58
C=C[C@@H](C)[C@@H](OC(=O)Nc1ccc(OC)cc1)c1ccc(O)c2ccccc12	1.13	-0.241	-0.576	-0.0898 (inactive)	0.856	0.357	0.762	0.723	0.475	1.24	0.118	-1.84	0.312	-0.27	-0.667	-0.152	-0.223	-0.409	-0.0999	-0.511
COCCOC(=O)N1C(=O)[C@@]2(c3cc(C#Cc4ccc(OC)cc4)ccc31)[C@H](c1ccc(OCCO)cc1)N1[C@H](c3ccccc3)[C@H](c3ccccc3)OC(=O)[C@H]1[C@@H]2C(=O)N1CCc2cc(OC)c(OC)cc2C1	1.41	-0.126	-0.227	-0.355 (inactive)	0.812	1.12	0.463	1.3	0.435	0.273	1.22	-0.603	0.493	0.784	0.458	-0.203	-0.0824	-0.0602	0.705	0.571
CO[C@H]1O[C@H](CO)[C@@H](OC(=O)Nc2cccc(F)c2)[C@H](OC(=O)Nc2ccccc2-c2ccccc2)[C@@H]1OC(=O)Nc1ccccc1-c1ccccc1	1.13	0.568	0.74	1.54 (inactive)	1.17	0.673	0.407	1.11	0.198	0.434	1.16	-3.61	0.343	1.95	0.283	0.0825	0.0684	-0.268	1.47	1.96
C=C(COC)C(=O)CC[C@H](OC(=O)c1cccnc1)c1ccccc1OCCO	1.25	0.224	0.561	0.193 (inactive)	1.12	0.844	0.471	1.27	0.559	1.22	0.862	-3.13	0.53	-0.0382	-0.689	-0.0479	-0.138	0.437	1.08	0.443
C=C(CCCC)C(=O)CC[C@H](OC(C)=O)c1ccc(CO)o1	0.621	-0.402	-0.456	-1.14 (inactive)	0.123	0.2	-0.567	-0.139	-0.0639	1.24	0.478	-0.72	-0.0361	-0.933	-1.06	-0.0182	0.13	-0.196	1.43	-0.28
C=C(COC)C(=O)CC[C@@H](OC(=O)c1ccccc1-c1ccccc1C(=O)O)c1ccc(CO)o1	1.51	-0.4	-0.69	-1.24 (inactive)	1.57	0.464	0.109	0.399	1.14	0.466	0.512	-4.48	1.01	1.63	0.417	-0.256	-0.34	-0.251	0.709	0.206
Cc1ccc(S[C@]2(C(=O)NCCCN(C)C)CC(=O)N(C(C)C)[C@@H]2c2ccc(CO)cc2I)cc1	1.37	0.17	0.789	-1.44 (inactive)	-0.238	-0.627	-0.228	-0.137	-0.827	1.1	-0.257	-2.53	-0.829	0.314	0.344	-0.0748	-0.0035	-0.487	0.309	0.397
